Experimental data from PubChem BioAssay.

molecular target: Calmodulin-1 (Homo sapiens) (UniProt P0DP23); experiment: small molecules binding Ca-loaded calmodulin-1 – biochemical, small-molecule microarray, Cy5-labelled CALM1, plus calcium, artefact control for SMM control-protein annotation, profiling panel (AID 1112); conditions: Cy5-CALM1 binding fluorescence, higher = more signal;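 note: score merges spot fluorescence with signal to noise from triplicate slides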

SMILES | composite z-score
O=C(NCc1ccccc1)[C@@]1(Cc2ccccc2)N=C(c2ccc(OCCCO)cc2)O[C@H]1c1ccccc1 | 1.09
CC(C)(C)OC(=O)CC[C@@]12N=C(c3ccc(OCCCO)cc3)O[C@@H]1c1ccccc1N(CCS(=O)(=O)c1ccccc1)C2=O | 0.105
[N-]=[N+]=NCc1ccccc1[C@@H]1OC(c2ccc(OCCCO)cc2)=N[C@]1(Cc1ccccc1N=[N+]=[N-])C(=O)N1CCOCC1 | 0.995
COCCOC(=O)N1C(=O)[C@@]2(c3cc(C#CC4(O)CCCCCC4)ccc31)[C@H](c1ccc(O)cc1)N1[C@H](c3ccccc3)[C@H](c3ccccc3)OC(=O)[C@H]1[C@@H]2C(=O)Nc1nc2ccccc2s1 | 0.516
COCCOC(=O)N1C(=O)[C@@]2(c3cc(C#CC4=CCCCC4)ccc31)[C@H](C(=O)N1CCc3cc(OC)c(OC)cc3C1)[C@H]1C(=O)O[C@H](c3ccccc3)[C@H](c3ccccc3)N1[C@@H]2c1ccc(OCCO)cc1 | 0.269

system: not listed separately; experiment: probe aWnt5a binding to arrayed compounds – biochemical, biotinylated probe, 635/667 nm fluorescence, primary screen (AID 1113); conditions: small-molecule microarray, higher = more signal;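 note: score merges 667 nm fluorescence intensity with signal-to-noise per printed feature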

SMILES | composite z-score
O=C1[C@H]2C=C(Br)[C@H](C[C@@H]2c2ccccc2)[C@@]12CO2 | -0.152
COc1ccc(C#Cc2ccc3c(c2)[C@]2(C(=O)N3)[C@H](c3ccccc3OCCO)N3[C@H](c4ccccc4)[C@H](c4ccccc4)OC(=O)[C@H]3[C@@H]2C(=O)O)cc1 | 0.0932
O=C1O[C@H](c2ccccc2)[C@H](c2ccccc2)N2[C@H]1[C@@H](C(=O)N1CCN(c3ncccn3)CC1)[C@]1(C(=O)Nc3ccc(C#CC4=CCCCC4)cc31)[C@H]2c1ccc(O)cc1 | -0.0721
C=CC[C@@]1(C(N)=O)N=C(c2ccc(OCCCO)cc2)O[C@@H]1c1ccccc1CN=[N+]=[N-] | 0.0597
COC(=O)[C@@]1(Cc2ccccc2)[C@H]2c3cc(C(=O)N4CCCC4)n(Cc4nc5ccccc5[nH]4)c3C[C@H]2CN1C(=O)c1ccccc1 | 0.0003
O=C1O[C@H](c2ccccc2)[C@H](c2ccccc2)N2[C@H]1[C@@H](C(=O)O)[C@]1(C(=O)Nc3ccc(C#CC4=CCCCC4)cc31)[C@H]2c1ccccc1OCCO | 0.795
COCCOC(=O)N1C(=O)[C@@]2(c3cc(C#Cc4ccc(OC)cc4)ccc31)[C@H](c1ccccc1OCCO)N1[C@H](c3ccccc3)[C@H](c3ccccc3)OC(=O)[C@H]1[C@@H]2C(=O)N1CCN(c2ncccn2)CC1 | -0.118
C=C/C=C/[C@H]1C(=C)CN([C@@H](Cc2ccccc2)C(=O)OC)[C@@H]1[C@H](O)Cc1ccccc1 | -0.129
C=CCOC(=O)[C@H]1[C@@H]2C(=O)O[C@@H](c3ccccc3)[C@@H](c3ccccc3)N2[C@@H](c2ccc(OCCOC(=O)[C@@H]3C[C@@H]4C(=O)N[C@@H](CCCC[N+](C)(C)C)C(=O)N4[C@@H]3c3ccc(O)cc3)cc2)[C@]12C(=O)Nc1ccccc12 | -0.0398
C[C@@H]1ON(c2cccc(C(=O)OC(C)(C)C)c2)[C@H](c2ccc(Br)cc2)[C@H]1C(=O)N1C(=O)OC[C@H]1Cc1ccccc1 | 0.667
O=C1C2C=CC(C(O)c3ccc(F)cc3)N(Nc3ccccc3F)C2C(=O)N1c1ccccc1 (stereo not given) | -0.001
COc1ccc(CCN2C(=O)[C@@]3(Cc4ccccc42)c2ccccc2C(=O)N(Cc2ccccc2C(F)(F)F)[C@H]3c2ccc(CO)cc2)cc1 | -0.158
COC(=O)[C@@]1(Cc2ccc(OC)cc2)[C@H]2c3cc(C(=O)N4CCCC4)n(Cc4ccsc4Br)c3C[C@H]2CN1C(=O)c1ccccc1 | -0.0944
O=C1NC(=O)C2C1C=CC(C(O)Cc1ccccc1)N2Nc1ccc(Cl)cc1Cl (stereo not given) | -0.0825
COC(=O)[C@@]1(Cc2ccccc2)[C@H]2c3cc(C(=O)N4CCCC4)n(CC4CC4)c3C[C@H]2CN1C(=O)c1ccccc1 | 0.647
COC(=O)[C@@]1(Cc2ccc(F)cc2)[C@H]2c3cc(C(=O)N4CCCC4)n(Cc4ccc(C)o4)c3C[C@H]2CN1C(=O)c1ccccc1 | 0.319
COc1cc2c(cc1OC)CN(C(=O)[C@H]1[C@@H]3C(=O)O[C@@H](c4ccccc4)[C@@H](c4ccccc4)N3[C@@H](c3ccc(O)cc3)[C@]13C(=O)Nc1ccc(C#CC4=CCCCC4)cc13)CC2 | 0.133
[N-]=[N+]=Nc1ccccc1[C@H]1OC(c2ccc(OCCCO)cc2)=N[C@@]1(Cc1ccccc1)C(=O)O | 0.0375

SMILES | composite z-score
CC(C)N1C(=O)[C@@]2(Cc3ccccc31)c1ccccc1C(=O)N(C1CCCCC1)[C@H]2c1ccc(CO)cc1 | -0.063
CCOC(=O)[C@H]1C/C=C/C[C@H](C(=O)OCC)C(=O)O[C@H]2[C@@H](OC)O[C@H](CO)[C@@H](OC(=O)Nc3ccc(C#N)cc3)[C@@H]2OC1=O | -0.124
CCCC=C(CCC)[C@@H](NS(=O)(=O)c1cccs1)c1ccc(C(=O)OC)cc1 | 0.105
COC(=O)[C@@]1(Cc2ccc(F)cc2)[C@H]2c3cc(C(=O)N(C)C)n(Cc4nc5ccccc5[nH]4)c3C[C@H]2CN1C(=O)c1ccccc1 | 0.178
CC(C)(C)OC(=O)CC[C@@]1(C(=O)NCC(O)CO)N=C(c2ccc(OCCCO)cc2)O[C@@H]1c1ccccc1N=[N+]=[N-] (stereo not given in full) | 0.0279
CCOc1cc(C(O)C2C=CC3C(=O)N(c4ccccc4)C(=O)C3N2Nc2ccccc2)ccc1O (stereo not given) | -0.0312
CN1C(=O)C2C=CC(C(O)Cc3ccccc3)N(Nc3ccccc3)C2C1=O (stereo not given) | -0.0738
COC(=O)C(CC#Cc1ccc2c(c1)[C@]1(C(=O)N2)[C@H](c2ccc(O)cc2)N2[C@H](c3ccccc3)[C@H](c3ccccc3)OC(=O)[C@H]2[C@@H]1C(=O)Nc1nc2ccccc2s1)C(=O)OC | 0.0998
COc1ccc(C(=O)Nc2ccc(CN3C(=O)[C@@]4(O[C@@H](CCO)[C@H]([Si](C)(C)c5ccc(OC)cc5)[C@H]4C)c4ccccc43)cc2)cc1 | 0.0367
COCCOC(=O)N1C(=O)[C@@]2(c3cc(C#Cc4ccc(OC)cc4)ccc31)[C@H](C(=O)N1CCCCCCC1)[C@H]1C(=O)O[C@H](c3ccccc3)[C@H](c3ccccc3)N1[C@@H]2c1ccc(OCCO)cc1 | 0.543
O=C1O[C@H](c2ccccc2)[C@H](c2ccccc2)N2[C@H]1[C@@H](C(=O)O)[C@]1(C(=O)Nc3ccc(C#CCCO)cc31)[C@H]2c1ccc(O)cc1 | 0.0044
CC(C)(C)C(=O)N[C@@H](c1ccc(Cl)cc1)[C@]1(C)C[C@H]1C1CCCCC1 | 0.197
O=C(NCc1ccccc1)[C@@]1(Cc2ccccc2)N=C(c2ccc(OCCCO)cc2)O[C@H]1c1ccccc1 | 0.055
CC(C)(C)OC(=O)CC[C@@]12N=C(c3ccc(OCCCO)cc3)O[C@@H]1c1ccccc1N(CCS(=O)(=O)c1ccccc1)C2=O | -0.0203
[N-]=[N+]=NCc1ccccc1[C@@H]1OC(c2ccc(OCCCO)cc2)=N[C@]1(Cc1ccccc1N=[N+]=[N-])C(=O)N1CCOCC1 | 0.334
COCCOC(=O)N1C(=O)[C@@]2(c3cc(C#CC4(O)CCCCCC4)ccc31)[C@H](c1ccc(O)cc1)N1[C@H](c3ccccc3)[C@H](c3ccccc3)OC(=O)[C@H]1[C@@H]2C(=O)Nc1nc2ccccc2s1 | 0.0932
COCCOC(=O)N1C(=O)[C@@]2(c3cc(C#CC4=CCCCC4)ccc31)[C@H](C(=O)N1CCc3cc(OC)c(OC)cc3C1)[C@H]1C(=O)O[C@H](c3ccccc3)[C@H](c3ccccc3)N1[C@@H]2c1ccc(OCCO)cc1 | 0.048
